Screening data: PubChem BioAssay, National Center for Advancing Translational Sciences (NCATS)
Nrf2 inh: Nrf2 pathway inhibition; A549 ARE-Fluc reporter, luciferase luminescence, 18-24 h; Potency, µM (titrated, usually from 46 µM), without a hit: at the highest dose activity change, negative = inhibition, most hits filed as inhibitors; actives 2.1% (n = 360,000); AID 504444; further: on the % scale 0 is the no-effect control and ±100 the full control effect; nearly all actives have a fitted effect of over 60% in size
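Cells were seeded and rested 2 h, then exposed to compounds for 18-24 h. CellTiter-Fluor was read first as a viability measure. BugLite was added 15 min before the final luminescent read of ARE-luciferase activity in A549 cells.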
TGFb inhibitor: blocks TGF-b signaling; Potency, µM (titrated, usually from 46.1 µM), inactives show top-dose activity, negative = inhibition, most hits filed as inhibitors; HepG2 CAGA-GFP TGF-b/SMAD3 reporter, GFP fluorescence, 18 h; TGF-beta stimulated, 500 pg/mL final; AID 588855; actives 1.2% (n = 410,000); further: on the % scale 0 is the no-effect control and ±100 the full control effect; nearly all actives have a fitted effect of over 65% in size
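Using HEPG2 CAGA-GFP reporter cells at 1000 cells/well, we pinned test compounds, stimulated with recombinant TGF-beta (500 pg/mL final) and measured total well GFP after 18 h.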
A549 tox: counter-screen for Nrf2 inhibitors: cytotoxicity in A549 cells. A549 ARE-Fluc cells, CellTiter-Fluor viability, 18-24 h. Potency, µM (series often up to 46 µM), inactives show at the top dose activity change, negative = cytotoxicity, actives largely listed as inhibitors. actives 0.16% (n = 390,000); further: on the % scale 0 is the no-effect control and ±100 the full control effect
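Cytotoxicity counterscreen: CellTiter-Fluor fluorescence was measured in A549 ARE_Fluc cells after 18-24 h of compound exposure in a concentration series. The subsequent BugLite luminescent read reports ARE-luciferase activity.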
Nrf2 activator: Nrf2 pathway activation. AREc32 ARE-luciferase reporter (MCF7-derived line), luminescence, 24 h. Potency, µM (highest dose often 46.1 µM), without a hit: at the highest dose activation, hits mostly activators. actives 0.31% (n = 410,000); further: % of control where 0% means no effect; nearly all actives have a fitted effect of over 65% in size
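AREc32 cells carrying an ARE-driven firefly luciferase, 1000 cells/well in OPTI-MEM with 5% FBS, dosed after overnight attachment and incubated 24 hr at 37 deg C. Steady-Glo luminescence read after 30 min at RT.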
HepG2 tox-1: counter-screen for TGF-b inhibitors: cytotoxicity in HepG2 cells; Potency, µM (top dose mostly 46.1 µM), for the others: top-dose activity change, negative = cytotoxicity, hits mostly cytotoxic; actives 0.76% (n = 410,000); AID 588856; HepG2 CAGA-GFP viability, ATP luminescence, 18 h
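CellTiter-Glo luminescence gave cytotoxicity after 18 hours at 37 degrees C. The cells were HepG2 CAGA-GFP in 1% FBS DMEM, stimulated with 500 pg/mL TGF-beta after compound addition. %Activity was normalised to no-cell wells (complete cell-killing) and DMSO (no toxicity), and curves were fitted and classified.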
TGFb confirm: TGF-b pathway inhibition, cherry-pick retest. shares compounds with TGFb inhibitor. HepG2 CAGA-GFP TGF-b reporter, GFP fluorescence, 18 h; cells stimulated with TGF-beta, 500 pg/mL. Potency, µM (top dose mostly 46.1 µM), for the others: at the top dose activity, negative = inhibition, actives largely listed as inhibitors. actives 63% (n = 1,600). AID 720534; further: on the % scale 0 is the no-effect control and ±100 the full control effect; nearly all actives have a fitted effect of over 65% in size
HepG2 tox-2: toxic to HepG2 cells in TGF-b counterscreen | HepG2 CAGA-GFP viability, ATP luminescence, 18 h; cells stimulated with TGF-beta, 500 pg/mL | Potency, µM (highest dose often 46.1 µM), for inactives: top-dose activity, negative = cytotoxicity, hits mostly inhibitors | shares compounds with TGFb inhibitor | actives 27% (n = 1,600); further: on the % scale 0 is the no-effect control and ±100 the full control effect; nearly all actives have a fitted effect of over 70% in size
CCL64 TGFb inh: orthogonal confirmation of TGF-b inhibitors in CCL64 cells; shares compounds with TGFb inhibitor; CCL64 CAGA-GFP reporter, TGF-b stimulated, GFP fluorescence, 18 h; Potency, µM (doses to about 46.1 µM), inactives show at the top dose activity, negative = inhibition, actives largely listed as inhibitors; actives 41% (n = 1,600); AID 720536; further: nearly all actives have a fitted effect of over 65% in size
TGFb COP inh: blocks TGF-b signaling in HepG2 COP reporter | shares compounds with TGFb inhibitor | HepG2 COP-GFP TGF-b reporter, GFP fluorescence, 18 h; cells stimulated by added recombinant TGF-beta | Potency, µM (titrated, usually from 46.1 µM), for the others: at the highest dose activity, negative = inhibition, hits mostly inhibitors | actives 3% (n = 1,600) | AID 720537; further: nearly all actives have a fitted effect of over 70% in size
Numbers without * were called inactive; ? = inconclusive; nt = not tested or not shown; [ ] = remark or other dose. The list is not random: actives were taken first. Their share in the collection is about 3.6%. The call rests on the fitted dose curve; in most records, active means well fitted curve in the direction sought with a large enough effect; inconclusive means small, poorly fitted or top-dose-only effect, or another doubt; inactive means no such curve, though single readings can be large; an effect the other way counts as inactive or inconclusive. Potency means the concentration at half of the fitted maximal effect.

SMILES | Nrf2 inh | TGFb inhibitor | A549 tox | Nrf2 activator | HepG2 tox-1 | TGFb confirm | HepG2 tox-2 | CCL64 TGFb inh | TGFb COP inh
C=CCSc1nc2ccsc2c(=O)n1-c1ccccc1 | 19% | -8% | -3% | 3% | -74% | nt | nt | nt | nt
C[C@]12c3[nH]c4ccc(Cl)cc4c3CCN1C(=O)[C@@H](CC(=O)NCCC1=CCCCC1)C[C@@H]2C(=O)N1CCOCC1 | 6% | ? | -5% | 10% | -26% | 16µM* | -9% | ? | 2%
Cc1ccc(-c2csc(N(CCO)CCCn3c(C(F)(F)F)nc4cc(C(F)(F)F)ccc43)n2)cc1 | 6% | 7.1µM* | -4% | 11% | -12% | 21µM* | -25% | ? | -4%
COc1ccc(NC(=O)Nc2ccc(O)c3ccccc23)cc1 | 2% | 6.3µM* | -7% | -3% | -131% | ? | -21% | 16µM* | 0%
COc1ccc(-c2nnn(CC(=O)N3CCN(c4ccccc4OC)CC3)n2)cc1 | -2% | 3.5µM* | -1% | 0% | -25% | -17% | 0% | ? | -4%
COc1ccc(/C=C/C(=O)c2cc(F)ccc2OC(=O)c2ccccc2)cc1OC | 2% | 8.9µM* | ? | 23% | -56% | ? | -2% | ? | 0%
CN(C(=O)/C=C/c1ccc([N+](=O)[O-])s1)c1ccccc1 | ? | 10µM* | ? | ? | 11µM* | 23µM* | ? | 21µM* | ?
CCCC(=O)N1CCCC1(C)C(=O)NCCc1ccccn1 (centres undefined) | nt | 18% | nt | 0% | 10% | nt | nt | nt | nt
Cc1ccc(S(=O)(=O)N2CC(=O)Nc3ccccc32)c(C)c1NS(C)(=O)=O | ? | 7% | -5% | -1% | 6% | nt | nt | nt | nt
COc1ccc(/C=N/NS(=O)(=O)c2ccc(C)cc2)cc1OC(=O)c1ccccc1 | nt | -24% | 12% | 0% | -4% | nt | nt | nt | nt
Cc1ccccc1-c1cc(C(=O)Nc2sc(C(=O)OC(C)C)c(C)c2C#N)c2ccccc2n1 | 2.6µM* | 3.5µM* | 7.3µM* | 2% | -35% | 5.2µM* | 1.5µM* | 5.8µM* | 55%
CCOC(=O)C(NCc1ccc2c(c1)OCO2)(NC(=O)CC)C(F)(F)F (centres undefined) | 14% | -5% | -1% | -1% | 2% | nt | nt | nt | nt
COc1cc2c(cc1NC(=O)CCC(=O)O)oc1ccccc12 | -10% | 1% | -2% | 0% | -1% | nt | nt | nt | nt
CCOc1ccc(C(=O)Nc2ccc(Cl)c(-c3nc4cc(C)cc(C)c4o3)c2)cc1 | 4% | -14% | 2% | 0% | -18% | nt | nt | nt | nt
CC(C)(C)c1ccc(N/N=C(\C#N)S(=O)(=O)C(C)(C)C)cc1 | ? | ? | ? | -1%[9.22 µM] | -43% | nt | nt | nt | nt
Cc1csc2c(N3CCN(C(=O)c4ccc(C(C)(C)C)cc4)CC3)ncnc12 | -23% | 11µM* | -2% | 7% | -38% | 9.2µM* | -21% | ? | 11%
Clc1ccc(C(c2cccs2)N2CCNCC2)cc1 (centres undefined) | nt | 0% | nt | -3% | -34% | nt | nt | nt | nt
O=C1OCCN1C(=O)[C@H]1[C@H](c2ccccc2)C(c2cccc(Cl)c2)=NN1c1ccc(Br)cc1 | -8% | ? | ? | 5% | -15% | ? | -17% | 23% | 3%
CC(Oc1cccc([N+](=O)[O-])c1)C(=O)NCCC1=CCCCC1 (centres undefined) | -1% | -1% | -1% | 1% | -9% | nt | nt | nt | nt
COCCCNC(=O)CN(c1cc(Cl)cc(Cl)c1)S(C)(=O)=O | 3% | 0% | 1% | 0% | 1% | nt | nt | nt | nt
COc1cccc(-c2nc(N3CCCCC3)c3ccccc3n2)c1O | -9% | 11µM* | -7% | 4% | 12% | 18µM* | ? | ? | 78%
CC1CCCC(C)N1NC(=O)c1ccc(Cl)c(S(N)(=O)=O)c1 (centres undefined) | -8% | 0% | -9% | -1% | 4% | nt | nt | nt | nt
O=C(Oc1ccc(N(Cc2cccs2)C2=NS(=O)(=O)c3ccccc32)cc1)c1ccco1 | -22% | ? | 0% | 0% | 4% | nt | nt | nt | nt
CCCCCCn1c(=O)c(-c2ccccc2)c(O)c2ccccc21 | nt | 30% | -1% | -1% | 21% | nt | nt | nt | nt
CC(=O)c1ccc(-c2cnc3c(NC=O)cc(-c4ccc(C(=O)N5CCOCC5)cc4)cn23)cc1 | nt | ? | nt | 0% | -5% | ? | ? | ? | 57%
SMILES | Nrf2 inh | TGFb inhibitor | A549 tox | Nrf2 activator | HepG2 tox-1 | TGFb confirm | HepG2 tox-2 | CCL64 TGFb inh | TGFb COP inh
COc1ccc(NS(=O)(=O)c2ccc3c(c2)[C@H]2C=CC[C@H]2[C@@H](c2ccc(C(=O)O)cc2)N3)cc1 | 0% | 11% | -14% | 0% | 5% | nt | nt | nt | nt
CCN(CC)CCN(C(=O)c1ccc(CN2CCCCC2)o1)C(C(=O)NC1CCCCC1)c1ccc(F)cc1 (centres undefined) | 5% | -7% | ? | 0% | -31% | nt | nt | nt | nt
CN=c1sc2c(n1C)C(=O)c1ccccc1C2=O | 21µM* | 1.4µM* | ? | 6% | 2.2µM* | 1.8µM* | 2.6µM* | 5.2µM* | 4.6µM*
Nn1cc(-c2ccccc2)nc1SCC(=O)Nc1ccc(S(N)(=O)=O)cc1 | -1% | -10% | 0% | -1% | -2% | nt | nt | nt | nt
S=c1[nH]ccn1-c1cccc(Cl)c1 | -10% | 37% | 8% | -1% | -4% | nt | nt | nt | nt
O=C(Nc1ccc(S(=O)(=O)N2CCOCC2)cc1)c1ccc([N+](=O)[O-])o1 | -1% | 6.3µM* | -8% | ? | -180% | 3.3µM* | 13µM* | 12µM* | ?
